Assay results from PubChem BioAssay (EPA / NIEHS).
Values joined by “and” are separate entries in the source; they are usually repeats but may differ in a detail not shown here. Equal entries are not always repeated. Inconclusive results are not listed. The source holds several records for some structures; these can differ, active in one and inactive in another. Active and inactive are the calls of the source. How the source made its calls: active means hit-call score of the fitted dose curve at least 0.9, where 1 is the maximum; inconclusive means response in the unintended direction; inactive means score below 0.9.

Assay: Tanguay_ZF_120hpf_BRAI_legacy: (Legacy) Oregon State University Tanguay Lab 120 Hour Post-fertilization zebrafish Assay for Brain Malformation (AID 2283641)
Experimental: Tanguay_ZF_120hpf_legacy is a whole embryo, multiplexed endpoint assay using zebrafish larvae exposed for 120 hours post fertilization on a 96-well plate.Tanguay_ZF_120hpf_BRAI_legacy is one of one assay component(s) measured or calculated from the Tanguay_ZF_120hpf_legacy assay. It is designed to make measurements of zebrafish development as detected with brightfield microscopy of developing zebrafish embryos.Data from the assay component Tanguay_ZF_120hpf_BRAI_legacy was analyzed into 1 assay endpoints. This assay endpoint, Tanguay_ZF_120hpf_BRAI_legacy, was analyzed in the positive analysis fitting direction relative to DMSO as the negative control and baseline of activity. Using a type of morphology reporter, gain-of-signal activity can be used to understand changes in developmentals as they relate to the whole embryo. To generalize the intended target to other relatable targets, this assay endpoint is annotated to the zebrafish development intended target family, where the subfamily is brain morphogenesis.
Zebrafish husbandry: Tropical 5D wild-type adult zebrafish were housed in at an approximate density of 1000 per 100 gallon tank at the Sinnhuber Aquatic Research Laboratory, Oregon State University, Corvallis, OR. Each tank was kept at standard laboratory conditions of 28C on a 14-h light/10-h dark photoperiod in fish water consisting of reverse osmosis water supplemented with a commercially available salt (Instant Ocean). Spawning funnels were placed into the tanks the night prior, and embryos were collected and staged. […] Ten microliters of each row of dilution plate 2 was added to 2 exposure plates. The final DMSO concentration used was 0.64% (vol/vol). Thirty-two embryos were also exposed to 5uM trimethyltin chloride (positive control). Plates were sealed to prevent evaporation and foil covered to reduce light exposure and kept in a 28C incubator. Embryos were statically exposed until 120 hpf. At 24 hpf, embryos were assessed for photomotor response using a custom photomotor response analysis tool (PRAT) and for developmental toxicity endpoints (MO24: mortality at 24 hpf, DP: developmental progression, SM: spontaneous movement, and NC: notochord distortion). At 120 hpf, locomotor activity was measured using Viewpoint Zebralab and assessed for 18 endpoints. Zebrafish acquisition and analysis program (ZAAP), a custom program designed to inventory, acquire, and manage zebrafish data, was used to collect developmental endpoints as either present or absent (i.e., binary responses were recorded). If mortality occurred for an embryo (at either 24 or 120 hpf), the non-mortality endpoints were not measured.
In the case of `O=S1OCC2C(CO1)C1(Cl)C(Cl)=C(Cl)C2(Cl)C1(Cl)Cl` (stereo not given), the outcome is reported as “inactive”.
With `CN1CSC(=S)N(C)C1` the outcome was “inactive”.
With `OCCOc1ccccc1` the outcome was “inactive”.
For `CC(C)OC(=O)Nc1cccc(Cl)c1`, the AC50 was 39.5 µM (active).
With `O=C(Nc1ccccc1)Nc1cnns1` the outcome was “inactive”.
With `COc1nn(CSP(=S)(OC)OC)c(=O)s1` the outcome was “inactive”.
For `Oc1cc(Cl)ccc1Oc1ccc(Cl)cc1Cl`, the outcome was “inactive”.
In the case of `COP(=S)(OC)Oc1ccc(SC)c(C)c1`, the outcome is reported as “inactive”.
For `O=S(=O)(O)C(F)(F)C(F)(F)C(F)(F)C(F)(F)C(F)(F)C(F)(F)C(F)(F)C(F)(F)F`, the outcome was “inactive” and the AC50 was 34.2 µM (active).
With `O=C(O)COc1ccc(Cl)cc1Cl` the outcome was “inactive”.
With `CC1(c2ccc(Oc3ccccc3)cc2)OC(=O)N(Nc2ccccc2)C1=O` (stereo not given) the outcome was “inactive”.
For `CNC(=O)Oc1cccc(N=CN(C)C)c1`, the outcome was “inactive”.
For `Clc1ccccc1-c1nnc(-c2ccccc2Cl)nn1`, the outcome was “inactive”.
In the case of `O=C(O)CCCOc1ccc(Cl)cc1Cl`, the outcome is reported as “inactive”.
In the case of `CC[C@H](C)[C@H]1O[C@]2(C=C[C@@H]1C)C[C@@H]1C[C@@H](C/C=C(\C)[C@@H](O[C@H]3C[C@H](OC)[C@@H](O[C@H]4C[C@H](OC)[C@@H](O)[C@H](C)O4)[C@H](C)O3)[C@@H](C)/C=C/C=C3\CO[C@@H]4[C@H](O)C(C)=C[C@@H](C(=O)O1)[C@]34O)O2` (tested in a mixture with another compound), the AC50 is reported as 15.6 µM (active).
With `CCOCN(C(=O)CCl)c1c(C)cccc1CC` the outcome was “inactive”.
In the case of `CC(C)(C)C(O)C(Oc1ccc(Cl)cc1)n1cncn1` (stereo not given), the AC50 is reported as 49.8 µM (active) and 33.6 µM (active) and 48.3 µM (active).
In the case of `CNC(=O)Oc1ccccc1OC(C)C`, the outcome is reported as “inactive”.
With `CNC(=O)/C=C(\C)OP(=O)(OC)OC` the outcome was “inactive”.
For `COP(=O)(OC)OC=C(Cl)Cl`, the outcome was “inactive”.
For `O=C1c2ccccc2C(=O)N1SC(Cl)(Cl)Cl`, the outcome was “inactive”.
For `COP(=S)(OC)Oc1ccc([N+](=O)[O-])cc1`, the outcome was “inactive”.
In the case of `N#Cc1c(Cl)c(Cl)c(Cl)c(C#N)c1Cl`, the outcome is reported as “inactive”.
For `ClC1C(Cl)C(Cl)C(Cl)C(Cl)C1Cl` (stereo not given), the outcome was “inactive”.
For `Oc1ccc(Cl)cc1Cc1ccccc1`, the outcome was “inactive”.
With `CCC(C)(NC(=O)c1cc(Cl)c(C)c(Cl)c1)C(=O)CCl` (stereo not given) the outcome was “inactive”.
With `O=C(O)C(F)(F)C(F)(F)C(F)(F)C(F)(F)C(F)(F)C(F)(F)C(F)(F)F` the outcome was “inactive”.
For `C[C@H]1[C@H](c2ccc(Cl)cc2)SC(=O)N1C(=O)NC1CCCCC1`, the outcome was “inactive”.
With `N#CN` the outcome was “inactive”.
In the case of `CCCN(CCOc1c(Cl)cc(Cl)cc1Cl)C(=O)n1ccnc1`, the outcome is reported as “inactive”.
In the case of `CCOC1Oc2ccc(OS(C)(=O)=O)cc2C1(C)C` (stereo not given), the outcome is reported as “inactive”.
In the case of `O=[N+]([O-])/N=C1\NCCN1Cc1ccc(Cl)nc1`, the outcome is reported as “inactive”.
For `Cc1[nH]c(=O)n(C(C)(C)C)c(=O)c1Cl`, the outcome was “inactive”.
In the case of `CCc1ccc(C(=O)NN(C(=O)c2cc(C)cc(C)c2)C(C)(C)C)cc1`, the outcome is reported as “inactive”.
For `O=[N+]([O-])c1c(Cl)c(Cl)c(Cl)c(Cl)c1Cl`, the outcome was “inactive”.
With `CC1(C)C(C=C(Cl)Cl)C1C(=O)OC(C#N)c1ccc(F)c(Oc2ccccc2)c1` (stereo not given) the outcome was “inactive”.
With `C#CCN1C(=O)COc2cc(F)c(N3C(=O)C4=C(CCCC4)C3=O)cc21` the outcome was “inactive”.
With `CCN(CC)C(=O)SCc1ccc(Cl)cc1` the outcome was “inactive”.
For `CC(C)(C)C(O)/C(=C\c1ccc(Cl)cc1Cl)n1cncn1` (stereo not given), the AC50 was 8.24 µM (active).
